Laboratory results taken from the supplement of paper PMC10849652.
Targets with a hit are over-represented here; the source holds about 7,900 in all. About 0.6% of all pairs of compound and target were hits. A number with no mark means an inactive call.

Legend:
Assay in all cases: log2 fold change, soluble protein after heating vs DMSO (PISA); higher = thermal stabilisation; K562 cells, 10 uM, 30 min; active = over 0.2 and 3.5 SD of the protein, either way, in both replicates (recomputed)
[1] = compound: CS(=O)(=O)c1ccc(-c2cnc(N)c(C(=O)Nc3ccccc3)n2)cc1
How it was run: (§1)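 Thermal stability values are relative to control samples and come from duplicates. They are expressed as log2 fold changes. For measurement, K562 cells (2×10^6 cells/mL) received 10 μM compound for 30 min, and aliquots were heated for 3 min over 48°C-58°C, pooled, and extracted at 4°C in PBS with 0.5% NP-40. Soluble protein, the supernatant after 21,000xg for 90 min, was quantified by TMTpro 16plex LC-MS/MS with equalised channel sums.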

[2] = compound: C[C@@H]1COCCN1C2=NC(=NC(=C2)C3(CC3)S(=O)(=O)C)C4=C5C=CNC5=CC=C4
How it was run: as §1

[3] = compound: C[C@H](C1=CC=C(C=C1)C(=O)NC2=C3C=CNC3=NC=C2)N
How it was run: as §1

[4] = compound: C[C@H](Nc1ncnc2nc[nH]c12)c1cc2cccc(Cl)c2c(=O)n1-c1ccccc1 [duvelisib]
How it was run: as §1

[5] = compound: Cc1cc(Nc2cc(CN3CCOCC3)c3nc(C)c(Cc4ccc(Cl)cc4F)n3n2)n[nH]1 [gandotinib]
How it was run: as §1

[6] = compound: Cc1cc(Nc2cc(N3CCN(C)CC3)nc(Sc3ccc(NC(=O)C4CC4)cc3)n2)n[nH]1 [tozasertib]
How it was run: as §1

[7] = compound: Cc1cc(SCc2sc(-c3ccc(C(F)(F)F)cc3)nc2C)ccc1OCC(=O)O
How it was run: as §1

[8] = compound: Cc1ccc(C(=O)N(CCCN)[C@@H](c2nc3cc(Cl)ccc3c(=O)n2Cc2ccccc2)C(C)C)cc1 [ispinesib]
How it was run: as §1

[9] = compound: Cc1cccc(CC(=O)N2CCc3c2ccc(-c2cn(C)c4ncnc(N)c24)c3F)n1
How it was run: as §1

[10] = compound: Cc1cn(-c2cc(NC(=O)c3ccc(C)c(Nc4nccc(-c5cccnc5)n4)c3)cc(C(F)(F)F)c2)cn1 [nilotinib]
How it was run: as §1

[11] = compound: Cc1nc(Nc2n[nH]c3c2CN(C(=O)N[C@H](CN(C)C)c2ccccc2)C3(C)C)c2sccc2n1
How it was run: as §1

[12] = compound: Cc1nc(Nc2ncc(C(=O)Nc3c(C)cccc3Cl)s2)cc(N2CCN(CCO)CC2)n1 [dasatinib]
How it was run: as §1

[13] = compound: Cc1ncc(-c2ccnc(Nc3ccc(S(C)(=O)=O)cc3)n2)n1C(C)C
How it was run: as §1

[14] = compound: Cn1cc(-c2ccc3c(c2)CCN3C(=O)Cc2cccc(C(F)(F)F)c2)c2c(N)ncnc21
How it was run: as §1

[15] = compound: Cn1cc(-c2ccc3nnc(C(F)(F)c4ccc5ncccc5c4)n3n2)cn1
How it was run: as §1

[16] = compound: Cn1cncc1[C@@](N)(c1ccc(Cl)cc1)c1ccc2c(c1)c(-c1cccc(Cl)c1)cc(=O)n2C [tipifarnib]
How it was run: as §1

[17] = compound: FC(F)(F)c1ccc(/C=C/c2nc(COc3ccc(CCCCn4ccnn4)cc3)co2)cc1 [mubritinib]
How it was run: as §1

[18] = compound: C[C@@H](Oc1cc(-c2cnn(C3CCNCC3)c2)cnc1N)c1c(Cl)ccc(F)c1Cl [crizotinib]
How it was run: as §1

[19] = compound: Cc1ccc(-n2nc(C(C)(C)C)cc2NC(=O)Nc2ccc(OCCN3CCOCC3)c3ccccc23)cc1 [doramapimod]
How it was run: as §1

[20] = compound: Cc1ccc(NC(=O)c2ccc(CN3CC[C@H](N(C)C)C3)c(C(F)(F)F)c2)cc1Nc1nccc(-c2cncnc2)n1 [bafetinib]
How it was run: as §1

UniProt Q9NPF2, sequence (Q9NPF2 whole entry, looked up): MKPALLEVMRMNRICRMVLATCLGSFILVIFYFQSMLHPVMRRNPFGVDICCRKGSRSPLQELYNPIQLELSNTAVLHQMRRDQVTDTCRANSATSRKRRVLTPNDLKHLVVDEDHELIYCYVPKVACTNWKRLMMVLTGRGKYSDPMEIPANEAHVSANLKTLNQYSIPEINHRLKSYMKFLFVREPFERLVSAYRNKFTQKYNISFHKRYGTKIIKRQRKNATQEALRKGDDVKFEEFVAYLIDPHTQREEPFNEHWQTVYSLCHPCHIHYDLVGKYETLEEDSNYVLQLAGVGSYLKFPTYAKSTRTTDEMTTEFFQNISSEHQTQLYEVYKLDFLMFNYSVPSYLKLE
UniProt Q9Y2V0, sequence (Q9Y2V0 whole entry, looked up): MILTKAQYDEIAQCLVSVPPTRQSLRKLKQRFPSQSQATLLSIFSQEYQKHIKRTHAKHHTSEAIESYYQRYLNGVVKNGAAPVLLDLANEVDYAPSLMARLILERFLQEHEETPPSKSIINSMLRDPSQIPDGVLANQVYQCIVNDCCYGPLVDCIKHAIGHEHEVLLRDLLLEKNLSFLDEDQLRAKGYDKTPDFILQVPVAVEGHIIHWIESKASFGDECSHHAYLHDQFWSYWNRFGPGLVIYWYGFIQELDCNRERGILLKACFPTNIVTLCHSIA
UniProt Q9UJA2, sequence (Q9UJA2 whole entry, looked up): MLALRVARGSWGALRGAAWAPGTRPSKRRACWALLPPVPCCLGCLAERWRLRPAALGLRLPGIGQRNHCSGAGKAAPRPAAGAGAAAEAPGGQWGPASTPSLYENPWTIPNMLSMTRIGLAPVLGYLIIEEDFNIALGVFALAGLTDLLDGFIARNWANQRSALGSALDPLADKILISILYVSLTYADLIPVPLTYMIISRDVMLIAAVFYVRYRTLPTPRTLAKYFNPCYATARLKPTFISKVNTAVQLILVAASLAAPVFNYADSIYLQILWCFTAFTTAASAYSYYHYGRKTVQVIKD
UniProt Q8WUD6, sequence (Q8WUD6 whole entry, looked up): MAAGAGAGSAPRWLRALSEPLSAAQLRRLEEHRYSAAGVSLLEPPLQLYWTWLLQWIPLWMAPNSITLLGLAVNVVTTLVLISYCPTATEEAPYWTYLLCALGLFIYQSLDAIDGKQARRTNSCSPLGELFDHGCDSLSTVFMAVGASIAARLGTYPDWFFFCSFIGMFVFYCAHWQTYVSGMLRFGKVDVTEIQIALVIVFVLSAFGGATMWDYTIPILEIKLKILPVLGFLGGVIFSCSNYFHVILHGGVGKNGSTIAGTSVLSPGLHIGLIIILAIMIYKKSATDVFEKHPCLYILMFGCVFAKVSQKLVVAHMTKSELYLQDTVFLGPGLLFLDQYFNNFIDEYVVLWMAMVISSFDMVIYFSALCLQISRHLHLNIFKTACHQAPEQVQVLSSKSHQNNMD
UniProt Q14790, sequence (Q14790 whole entry, looked up): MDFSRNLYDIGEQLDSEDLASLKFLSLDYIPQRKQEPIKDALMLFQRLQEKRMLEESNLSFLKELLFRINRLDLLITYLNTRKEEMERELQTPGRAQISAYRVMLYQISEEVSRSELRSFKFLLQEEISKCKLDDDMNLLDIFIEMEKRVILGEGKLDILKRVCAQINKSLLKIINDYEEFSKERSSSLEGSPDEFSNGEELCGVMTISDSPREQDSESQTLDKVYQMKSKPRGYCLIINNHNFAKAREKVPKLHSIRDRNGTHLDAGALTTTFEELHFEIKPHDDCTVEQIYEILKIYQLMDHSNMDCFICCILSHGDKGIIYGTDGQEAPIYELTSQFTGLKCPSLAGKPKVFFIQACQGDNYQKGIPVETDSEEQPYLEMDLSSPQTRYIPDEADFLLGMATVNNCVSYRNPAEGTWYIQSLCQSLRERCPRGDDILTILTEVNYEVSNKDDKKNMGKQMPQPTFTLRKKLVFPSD
UniProt O43529, sequence (O43529 whole entry, looked up): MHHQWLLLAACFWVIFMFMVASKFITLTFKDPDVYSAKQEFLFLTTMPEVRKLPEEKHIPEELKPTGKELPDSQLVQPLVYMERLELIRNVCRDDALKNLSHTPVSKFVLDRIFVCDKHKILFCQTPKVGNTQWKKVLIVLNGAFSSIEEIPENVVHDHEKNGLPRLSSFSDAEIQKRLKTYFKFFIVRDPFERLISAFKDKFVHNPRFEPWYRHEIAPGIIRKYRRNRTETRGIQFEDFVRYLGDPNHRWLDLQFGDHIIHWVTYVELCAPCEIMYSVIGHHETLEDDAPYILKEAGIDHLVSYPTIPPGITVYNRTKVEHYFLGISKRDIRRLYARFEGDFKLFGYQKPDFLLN
UniProt Q9BWU1, sequence (Q9BWU1 whole entry, looked up): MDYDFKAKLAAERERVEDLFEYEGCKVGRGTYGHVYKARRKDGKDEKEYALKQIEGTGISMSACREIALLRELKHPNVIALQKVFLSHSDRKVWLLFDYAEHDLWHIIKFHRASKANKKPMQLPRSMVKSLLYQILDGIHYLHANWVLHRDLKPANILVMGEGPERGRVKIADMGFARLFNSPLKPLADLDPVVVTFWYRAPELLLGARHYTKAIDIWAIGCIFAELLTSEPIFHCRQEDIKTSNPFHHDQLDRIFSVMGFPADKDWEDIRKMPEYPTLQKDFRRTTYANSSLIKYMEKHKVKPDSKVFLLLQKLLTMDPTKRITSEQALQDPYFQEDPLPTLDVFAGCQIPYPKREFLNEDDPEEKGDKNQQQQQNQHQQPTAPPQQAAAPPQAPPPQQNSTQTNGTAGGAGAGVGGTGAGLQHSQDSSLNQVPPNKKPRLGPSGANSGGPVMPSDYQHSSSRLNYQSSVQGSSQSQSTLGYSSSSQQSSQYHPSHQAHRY
UniProt O75503, sequence (O75503 whole entry, looked up): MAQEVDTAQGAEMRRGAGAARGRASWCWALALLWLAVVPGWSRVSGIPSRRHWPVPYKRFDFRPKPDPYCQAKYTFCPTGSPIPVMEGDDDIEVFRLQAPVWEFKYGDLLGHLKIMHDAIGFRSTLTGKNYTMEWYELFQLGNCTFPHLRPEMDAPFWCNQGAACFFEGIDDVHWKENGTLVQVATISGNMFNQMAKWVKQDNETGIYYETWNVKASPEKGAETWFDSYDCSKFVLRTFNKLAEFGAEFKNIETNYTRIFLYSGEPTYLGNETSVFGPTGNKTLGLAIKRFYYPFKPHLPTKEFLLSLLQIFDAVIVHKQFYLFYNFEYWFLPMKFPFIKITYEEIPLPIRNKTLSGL
UniProt Q15417, sequence (Q15417 whole entry, looked up): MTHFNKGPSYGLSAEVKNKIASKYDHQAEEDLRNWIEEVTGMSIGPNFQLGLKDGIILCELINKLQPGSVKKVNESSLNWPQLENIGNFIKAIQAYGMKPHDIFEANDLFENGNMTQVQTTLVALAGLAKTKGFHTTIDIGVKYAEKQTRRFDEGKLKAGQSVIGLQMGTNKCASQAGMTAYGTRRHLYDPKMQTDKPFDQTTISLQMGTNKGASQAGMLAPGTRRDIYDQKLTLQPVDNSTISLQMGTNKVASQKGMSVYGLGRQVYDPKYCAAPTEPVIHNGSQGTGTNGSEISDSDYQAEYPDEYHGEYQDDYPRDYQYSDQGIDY
UniProt Q14677, sequence (Q14677 whole entry, looked up): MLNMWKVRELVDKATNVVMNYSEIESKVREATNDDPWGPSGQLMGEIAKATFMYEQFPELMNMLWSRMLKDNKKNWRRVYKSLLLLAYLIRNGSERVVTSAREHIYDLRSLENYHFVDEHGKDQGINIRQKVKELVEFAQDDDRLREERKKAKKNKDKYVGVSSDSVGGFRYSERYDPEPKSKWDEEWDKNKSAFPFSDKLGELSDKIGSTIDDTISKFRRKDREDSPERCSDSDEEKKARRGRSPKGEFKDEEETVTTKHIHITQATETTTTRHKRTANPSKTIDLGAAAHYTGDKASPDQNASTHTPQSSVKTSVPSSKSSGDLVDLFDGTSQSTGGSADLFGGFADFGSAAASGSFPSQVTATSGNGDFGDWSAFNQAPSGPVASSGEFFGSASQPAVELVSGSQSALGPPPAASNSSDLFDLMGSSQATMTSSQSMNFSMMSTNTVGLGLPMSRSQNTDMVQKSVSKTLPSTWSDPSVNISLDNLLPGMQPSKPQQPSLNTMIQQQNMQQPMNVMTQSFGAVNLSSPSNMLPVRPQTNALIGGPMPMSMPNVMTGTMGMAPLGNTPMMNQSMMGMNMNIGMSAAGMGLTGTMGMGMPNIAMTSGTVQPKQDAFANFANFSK

Target	log2 fold change [1]	log2 fold change [2]	log2 fold change [3]	log2 fold change [4]	log2 fold change [5]	log2 fold change [6]	log2 fold change [7]	log2 fold change [8]	log2 fold change [9]	log2 fold change [10]	log2 fold change [11]	log2 fold change [12]	log2 fold change [13]	log2 fold change [14]	log2 fold change [15]	log2 fold change [16]	log2 fold change [17]	log2 fold change [18]	log2 fold change [19]	log2 fold change [20]
CHPT1 (UniProt Q8WUD6)	0.064	-0.07	0.023	0.025	0.038	-0.016	0.015	-1.09 (active)	0.197	-0.596	-0.029	-0.074	-0.017	0.011	-0.027	-0.192	0.387	–	–	–
CHST11 (UniProt Q9NPF2)	0.056	-0.037	0.019	–	0.029	-0.033	–	-0.068	-0.117	0.049	-0.026	–	0.008	0.039	-0.249	-0.012	-0.064	-0.106	0.087	-0.01
C15orf41 (UniProt Q9Y2V0)	0.057	0.074	0.023	0.003	-0.027	0.1	-0.004	-0.2	-0.101	–	–	-0.357 (active)	–	-0.097	-0.088	-0.087	–	-0.01	0.08	–
CRLS1 (UniProt Q9UJA2)	-0.228	–	-0.047	-0.025	-0.083	0	0.05	–	0.012	0.01	-0.064	0.101	0.056	-0.002	–	-0.138	0.007	0.02	0.023	–
CLINT1 isoform 3 (UniProt Q14677)	-0.019	–	0.159	-0.029	0.047	-0.025	-0.097	-0.001	-0.083	0.042	0.037	0.264 (active)	-0.026	-0.071	-0.083	0.017	0.045	0.02	0.012	0.024
CNN3 (UniProt Q15417)	0.044	0.075	-0.066	-0.02	-0.1	0.069	0.15	–	-0.025	-0.066	-0.056	-0.057	0.108	0.023	–	-0.107	0.06	–	–	0.02
CDK19 (UniProt Q9BWU1)	0.042	0.03	0.401	-0.089	-0.051	-0.197	0.034	0.291	-0.014	-0.266	0.297	0.101	0.338	-0.01	-0.054	-0.045	0.112	–	–	–
CASP8 isoform 9 (UniProt Q14790)	0.007	-0.013	–	0.104	-0.07	0.181	-0.007	-0.151	0.093	-0.183	0.018	-0.039	0.069	–	-0.066	-0.094	-0.095	-0.02	0.072	0.072
CLN5 (UniProt O75503)	0.136	0.06	0.046	0.093	-0.077	-0.115	0.073	–	0.019	0.041	-0.508	-0.46	0.026	-0.119	–	0.002	-0.169	-0.733	0.044	-0.945 (active)
CHST10 (UniProt O43529)	0.235	0.014	0.009	–	0.087	-0.037	–	-0.009	0.052	0.092	-0.081	–	0.104	0.071	-0.09	0.05	0.064	-0.206	0.015	-0.036
